Measurements published in PubChem BioAssay AID623911 (Vanderbilt High Throughput Screening Facility, 2012).
In all, about 2,100 compounds went through this assay and about 770 (37%) were called active.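 How the source made its calls: active means by-eye trace score of 1 for enhancers or -1 for inhibitors, so actives lie on both sides (some results past the limit were not filed as active); inactive means score 0, or 3 fluorescent, or 4 baseline rise.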 The list shows a part of the results.

These molecules were tested against G protein-activated inward rectifier potassium channel 2 (Homo sapiens) + G protein-activated inward rectifier potassium channel 1 (Homo sapiens) (UniProt P48051+P48549) (assay: GIRK1/2 thallium flux modulators, retest, confirmation, cell-based, HEK293 rmGlu8/hGIRK1/2, FluoZin-2 (AID 623911)). Conditions: HEK293 rmGlu8/hGIRK1/2, thallium flux FluoZin-2; actives lie on both sides; glutamate co-added at its EC20 level.
Chain of G protein-activated inward rectifier potassium channel 2 (Homo sapiens) + G protein-activated inward rectifier potassium channel 1 (Homo sapiens) (P48051 whole entry, looked up): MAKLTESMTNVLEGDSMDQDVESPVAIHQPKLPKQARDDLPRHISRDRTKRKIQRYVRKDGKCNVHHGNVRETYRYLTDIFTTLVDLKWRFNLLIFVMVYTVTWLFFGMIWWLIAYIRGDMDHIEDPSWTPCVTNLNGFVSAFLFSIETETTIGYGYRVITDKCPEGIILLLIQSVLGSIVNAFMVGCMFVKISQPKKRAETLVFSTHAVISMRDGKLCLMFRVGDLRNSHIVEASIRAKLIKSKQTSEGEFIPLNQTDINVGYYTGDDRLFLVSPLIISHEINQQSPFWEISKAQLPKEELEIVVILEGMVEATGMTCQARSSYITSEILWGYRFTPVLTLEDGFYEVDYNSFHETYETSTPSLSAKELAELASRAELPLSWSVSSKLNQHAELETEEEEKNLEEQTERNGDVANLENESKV
Chain of G protein-activated inward rectifier potassium channel 2 (Homo sapiens) + G protein-activated inward rectifier potassium channel 1 (Homo sapiens) (P48549 whole entry, looked up): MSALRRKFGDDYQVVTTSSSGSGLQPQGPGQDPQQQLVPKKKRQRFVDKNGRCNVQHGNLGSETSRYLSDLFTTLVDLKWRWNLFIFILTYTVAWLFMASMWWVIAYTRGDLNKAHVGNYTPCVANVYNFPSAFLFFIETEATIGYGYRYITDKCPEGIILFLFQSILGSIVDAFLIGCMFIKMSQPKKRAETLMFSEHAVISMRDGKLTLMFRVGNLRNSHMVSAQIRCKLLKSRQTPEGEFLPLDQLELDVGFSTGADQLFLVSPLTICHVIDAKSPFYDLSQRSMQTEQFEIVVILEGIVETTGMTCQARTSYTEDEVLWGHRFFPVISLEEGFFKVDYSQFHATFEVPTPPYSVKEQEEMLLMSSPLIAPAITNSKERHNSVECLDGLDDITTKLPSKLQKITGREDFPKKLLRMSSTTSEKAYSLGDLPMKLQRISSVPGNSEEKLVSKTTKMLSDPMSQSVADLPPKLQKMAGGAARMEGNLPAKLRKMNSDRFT

| Compound | manual score |
| --- | --- |
| COC(=O)C1=NN(C(=O)c2ccc(Cl)cc2)C(O)(c2ccccc2)C1 (configuration not stated) | 1 (active) |
| CCOC(=O)c1ccc(NC(=S)NC(=O)COc2ccccc2)cc1 | 0.5 (inactive) |
| CCOc1cc(C(=O)NCc2ccncc2)cc(OCC)c1OCC | 0 (inactive) |
| O=C(N/N=C\c1cc(Br)c(Br)o1)c1cncc(Br)c1 | 1 (active) |
| COc1ccc(C(=O)NC(=S)N2CCCCC2)cc1 | 2 (inactive) |
| O=C(O)C1C2C=CC3(CN(C4CCCC4)C(=O)C13)O2 (configuration not stated) | 0 (inactive) |
| Cc1ccccc1CNC(=O)Nc1cccs1 | 1 (active) |
| Oc1oc(-c2cccc3ccccc23)nc1/C=N/c1nccs1 | 0 (inactive) |
| O=C(/C=C/c1ccccc1)NC(NC(=S)Nc1cc(Cl)ccc1Cl)C(Cl)(Cl)Cl (configuration not stated) | 1 (active) |
| O=C(CC(=O)Nc1ccccn1)Nc1ccccn1 | 0 (inactive) |
| CCCCN(CCCC)c1nc2ccccc2nc1C(C#N)C(=O)NCCCOC (configuration not stated) | 3 (inactive) |
| S=C(Nc1cccc(Cl)c1)Nc1cccc2cnccc12 | 1 (active) |
| COc1cc(OC)cc(C(=O)NC(=S)N2CCN(c3ccc(C(F)(F)F)cc3[N+](=O)[O-])CC2)c1 | 1 (active) |
| CC(/C=N/n1c(C2CCCCC2)n[nH]c1=S)=C\c1ccccc1 | 0 (inactive) |
| O=c1c(-c2ccc(Cl)cc2)[n+]([O-])c2ccccc2n1O | 2 (inactive) |
| O=C(Cc1ccccc1)Nc1nc(-c2cccs2)cs1 | 0 (inactive) |
| COc1ccc(C2=Nn3c(nnc3C3CCCCC3)SC2)cc1OC | 0 (inactive) |
| COc1ccc2nc(/N=C/c3c(C)[nH]n(-c4ccc(C)cc4C)c3=O)sc2c1 | 1 (active) |
| COc1ccc(-n2c(=O)[nH]cc(C(=O)Nc3ccc(NC(C)=O)cc3)c2=O)cc1 | 0 (inactive) |
| CCS(=O)(=O)Nc1ccc(-c2nnc(SCC(=O)c3ccc(NC(C)=O)c(OC)c3)o2)cc1 | 0 (inactive) |
| Cc1sc2nc(C3CC3)nc(SCC(=O)N3CC(=O)Nc4ccccc43)c2c1C | 0 (inactive) |
| CCOC(=O)c1cnn2c1[nH]c(=O)c1ccccc12 | 1 (active) |

| Compound | manual score |
| --- | --- |
| O=S(=O)(c1ccccc1)N1CCN(C(=S)Nc2ccc(F)cc2)CC1 | 0 (inactive) |
| CCn1c(N)c(C(=O)NCc2ccco2)sc1=S | 0 (inactive) |
| COC(=O)COc1ccc(S(=O)(=O)Nc2ccccc2C(=O)OC)cc1 | 0 (inactive) |
| CCn1c(O)c(N=NC2=NC(=O)CS2)c2cc(C)ccc21 | 0 (inactive) |
| CC1CCCCC1NC(=S)Nc1ccc(SC(F)F)cc1 (configuration not stated) | 1 (active) |
| CCc1cc(-c2n[nH]c(C)c2-c2nc3ccccc3n2C)c(O)c(CN2CCN(C)CC2)c1O | -1 (active) |
| COC(=O)Cn1c(CN2CCc3ccccc3C2)nc2c1c(=O)n(C)c(=O)n2C | 0 (inactive) |
| Cc1[nH]n(-c2ccc(Cl)cc2)c(=O)c1/C=N/c1nnc(-c2ccccc2)s1 | 1 (active) |
| Cc1ccc(C)c(NC(=S)NNC(=O)c2cc3c(s2)CCC(C)C3)c1 (configuration not stated) | 1 (active) |
| CC1(C)CC2CC(C)(CN2C(=S)NC(=O)c2ccccc2Cl)C1 (configuration not stated) | 1 (active) |
| Cc1ccc(C(=O)N/N=C/C2=Cc3ccccc3OC2C)cc1 (configuration not stated) | 0 (inactive) |
| O=C(Nc1nnc(-c2ccc3c(c2)CCCC3)o1)C1COc2ccccc2O1 (configuration not stated) | 1 (active) |
| Cc1ccc(NC(=O)COn2nnc3ccc(S(=O)(=O)N(C)C)cc32)cc1F | 0 (inactive) |
| COC(=O)c1ccc(C(=O)NC(=S)Nc2nc3c(s2)CCCC3)cc1 | 1 (active) |
| COc1cc(C)nc(N(Cc2ccccc2)S(=O)(=O)c2ccccc2)n1 | -1 (active) |
| CCOC(=O)c1c(C)[nH]c(C(=O)COC(=O)CNC(=O)c2ccc(Cl)cc2)c1C | 0 (inactive) |
| O=C(/C=C/c1ccccc1)NC(NC(=S)Nc1cccc(Cl)c1)C(Cl)(Cl)Cl (configuration not stated) | 1 (active) |
| CCCCNC(=S)N/N=C1\C(=O)c2cccc3cccc1c23 | 0 (inactive) |
| CN1CCN(Cc2cccc(Oc3ccc(Cl)cc3)c2)CC1 | 0 (inactive) |
| O=C1C(Cl)=C(N2CCOCC2)C(=O)N1c1cccc(Cl)c1 | 0 (inactive) |
| CCOC(=O)C1=C(C)NC2=C(C(=O)C(C(=O)OCC)C(c3ccccc3OC)C2)C1c1ccccn1 (configuration not stated) | 0 (inactive) |
| CC(C)Oc1ccc(C2CC(=O)N(c3ccccc3)C2=O)cc1 (configuration not stated) | 0 (inactive) |

| Compound | manual score |
| --- | --- |
| CC(C)Sc1oc(-c2ccco2)nc1S(=O)(=O)c1ccccc1 | -1 (active) |
| CCc1ccc2c(c1)c(N=NC1=NC(=O)CS1)c(O)n2CC | 1 (active) |
| Cc1ccccc1OCC(=O)Nc1ccccc1N1CCOCC1 | -1 (active) |
| O=C(NCCCCNC(=O)c1cccnc1)c1cccnc1 | 0 (inactive) |
| COc1ccc(/C=N\NC(=S)SCN2C(=O)C3CCC(C)(C2=O)C3(C)C)cc1 (configuration not stated) | 1 (active) |
| Cc1ccccc1C(=O)NC(=S)Nc1sc2c(c1C#N)CCCC2 | 0 (inactive) |
| COCCCN(C(=S)Nc1cccc(Cl)c1)C(C)c1ccncc1 (configuration not stated) | 0 (inactive) |
| Cc1cc(C(=O)CSc2n[nH]c(N)n2)c(C)n1-c1cc(F)ccc1F | 0 (inactive) |
| COC(=O)c1ccc(NS(=O)(=O)c2ccc(SC)cc2)cc1 | 0 (inactive) |
| CCOC(=O)c1c2n(c3c(NCc4ccccc4)ncnc13)CCCC2 | -1 (active) |
| COC(=O)c1cc(NC(=O)c2ccoc2C)cc(C(=O)OC)c1 | 0 (inactive) |
| COc1cc(NC(=O)CSCc2cnn(-c3ccccc3)c2-n2cccc2)cc(OC)c1 | 0 (inactive) |
| O=c1c2c(nc3c(-c4cccc(Br)c4)c[nH]n13)CCCC2 | 0 (inactive) |
| O=C(NC(=S)Nc1ccc(N2CCOCC2)cc1)c1ccco1 | 0 (inactive) |
| COc1ccc(NC(=O)Nc2ccccc2OC)cc1 | 0 (inactive) |
| CC(C)c1nc(N2CCOCC2)c(C#N)c2c1CCCC2 | 0 (inactive) |
| O=c1c(O)c(-c2cccs2)oc2ccccc12 | 3 (inactive) |
| N#CCCn1nc(-c2ccc(Cl)cc2)cc1Nc1ccccc1NC(=O)C(F)(F)F | 1 (active) |
| Cc1ccccc1Cn1c(-c2cncs2)nc2ccccc21 | 0 (inactive) |
| O=C(NNC(=O)c1sccc1-n1cccc1)c1cccc(Cl)c1 | 1 (active) |
| O=C(COc1ccc(Cl)cc1Cl)NNC(=S)Nc1ccc(F)cc1 | 0 (inactive) |
| COc1cccc(C(=O)NCc2cn3ccsc3n2)c1 | 0 (inactive) |

| Compound | manual score |
| --- | --- |
| O=C(Nc1ccc(N2CCCCC2)c(Cl)c1)c1ncn[nH]1 | 0 (inactive) |
| COc1ccc2nc(NC(=S)N(C)C)sc2c1 | 1 (active) |
| COC(=O)Nc1nnc(Cc2ccc(Cl)cc2)s1 | 0 (inactive) |
| CCCCCNC(=O)c1ccc2c(=O)[nH]c3c(C(=O)NCC4CCCO4)sc(=S)n3c2c1 (configuration not stated) | 0 (inactive) |
| CN(C(=S)NC(=O)CCCOc1ccc(Cl)cc1Cl)c1ccccc1 | 0 (inactive) |
| Cc1cc(/C=c2/sc3nc4ccccc4n3c2=O)c(C)n1-c1ccccn1 | 0 (inactive) |
| CCOc1ccc(NC(=O)Cn2nnc(-c3ccccc3F)n2)cc1 | 0 (inactive) |
| O=C(Oc1ccccc1)c1cccc(COC(=O)c2cnccn2)c1 | 0 (inactive) |
| CCCc1cc(=O)n2[nH]c(-c3ccc(Br)cc3)cc2n1 | 0 (inactive) |
| CCCn1nnc(NC(=O)COc2ccc(C3CCCCC3)cc2)n1 | 0 (inactive) |
| CCOC(=O)c1c(-c2ccc(C)o2)csc1NC(=S)NC(=O)N(C)C | 1 (active) |
| COCCn1c(=S)[nH]c2cc(C(=O)N3CCN(c4ccc(F)cc4)CC3)ccc2c1=O | 0 (inactive) |
| CNc1nc(Cl)nc(NC(C)(C)C)n1 | 0 (inactive) |
| NS(=O)(=O)c1ccc(CCNC2CC(=O)N(Cc3ccccc3)C2=O)cc1 (configuration not stated) | 0 (inactive) |
| COc1cccc(NC(=O)Cn2cc3c(n2)CCCCC3)c1 | 1 (active) |
| c1cn(C23CC4CC(CC(C4)C2)C3)cn1 | -1 (active) |
| O=C(NC(=S)Nc1ccccc1N1CCCC1)c1ccc(-c2cccc([N+](=O)[O-])c2)o1 | 0 (inactive) |
| O=C(c1ccccc1Oc1ccccc1)N1CCN(c2ccccc2)CC1 | -1 (active) |
| CCNC(=S)N/N=C1\CCCCc2ccccc21 | 4 (inactive) |
| O=C1NC(=S)S/C1=C\c1ccc(SCc2ccccc2)o1 | 0.5 (inactive) |
| Cc1ccc(CSc2ncnc3c2cnn3-c2ccc(C)cc2)cc1 | 1 (active) |
| O=c1oc(-c2ccc(Br)o2)nc2ccccc12 | 0 (inactive) |

| Compound | manual score |
| --- | --- |
| CC(C)(C)c1nnc(N/N=C/c2ccccc2)n(N)c1=O | 0 (inactive) |
| Cc1cc(C)c2[nH]c(=S)cc(C)c2c1 | 1 (active) |
| O=C(CCCc1nc(-c2ccc(Cl)cc2)no1)N1CCOCC1 | 0 (inactive) |
| Clc1ccc2c(c1)C(N1CCNCC1)Cc1ccccc1S2 (configuration not stated) | -1 (active) |
| CC(C)N(CCn1c(=S)[nH]c2ccccc2c1=O)C(C)C | 0 (inactive) |
| CC(C)CCn1c(S(=O)(=O)O)nc2ccccc21 | 0 (inactive) |
| O=C(Nc1ccncc1)c1ccc2c(c1)C(=O)N(C1CCCCC1)C2=O | 0 (inactive) |
| CC1CC(C)CN(CCCn2c(=S)[nH]c3ccccc3c2=O)C1 (configuration not stated) | -0.5 (inactive) |
| CCOC(=O)c1cc(NC(=O)SCC(=O)O)c(C)nc1C | 0 (inactive) |
| CCOc1ccc(N2C(=O)CC(SC(=NC)Nc3ccc(F)cc3)C2=O)cc1 (configuration not stated) | 0 (inactive) |
| Cc1ccc(-c2[nH]n3c(=O)c4c(nc3c2C)CCCC4)cc1 | 0 (inactive) |
| CC(C)C(=O)Nc1nnn(C)n1 | 0 (inactive) |
| O=C(C[n+]1cc(-c2ccccc2)n2c1CCC2)OCc1ccccc1 | 0 (inactive) |
| Fc1cc(Br)ccc1NC(=S)NCCc1ccccc1 | 0 (inactive) |
| CCCCn1c(-c2csc(C(C)C)c2)n[nH]c1=S | 0 (inactive) |
| CCCn1nc2cc(C(=O)NCCc3ccc(C)cc3)ccc2c1OCC | 0 (inactive) |
| O=C(Nc1ccc2[nH]c(=S)sc2c1)c1ccccc1 | 1 (active) |
| CCCCCCc1cc2cc(C(=O)NC)c(=N)oc2cc1O | 3 (inactive) |
| CCCN(CCC)C(=S)NC(=O)c1ccc(-c2ccccc2)cc1 | 1 (active) |
